Consider eight molecules from ChEMBL document CHEMBL3988442, “University of Dundee, Small-Polar-MMV Screening Library” (2021).

What all share (set-up): scale not given: direction of the effect not stated beside the values
In assay [1] the target is Protein translocase subunit SecA (Escherichia coli (strain K12)) (UniProt P10408). The assay can be described thus: Assay to Identify E. coli SecA ATPase Inhibitors. The format is functional. The conditions noted are these: 30 µM.
Assay [2] has as its target T1, Ubiquitin-activating enzyme e1, putative (Leishmania donovani (strain BPK282A1)) (UniProt E9BSI1).
T1 sequence (whole entry): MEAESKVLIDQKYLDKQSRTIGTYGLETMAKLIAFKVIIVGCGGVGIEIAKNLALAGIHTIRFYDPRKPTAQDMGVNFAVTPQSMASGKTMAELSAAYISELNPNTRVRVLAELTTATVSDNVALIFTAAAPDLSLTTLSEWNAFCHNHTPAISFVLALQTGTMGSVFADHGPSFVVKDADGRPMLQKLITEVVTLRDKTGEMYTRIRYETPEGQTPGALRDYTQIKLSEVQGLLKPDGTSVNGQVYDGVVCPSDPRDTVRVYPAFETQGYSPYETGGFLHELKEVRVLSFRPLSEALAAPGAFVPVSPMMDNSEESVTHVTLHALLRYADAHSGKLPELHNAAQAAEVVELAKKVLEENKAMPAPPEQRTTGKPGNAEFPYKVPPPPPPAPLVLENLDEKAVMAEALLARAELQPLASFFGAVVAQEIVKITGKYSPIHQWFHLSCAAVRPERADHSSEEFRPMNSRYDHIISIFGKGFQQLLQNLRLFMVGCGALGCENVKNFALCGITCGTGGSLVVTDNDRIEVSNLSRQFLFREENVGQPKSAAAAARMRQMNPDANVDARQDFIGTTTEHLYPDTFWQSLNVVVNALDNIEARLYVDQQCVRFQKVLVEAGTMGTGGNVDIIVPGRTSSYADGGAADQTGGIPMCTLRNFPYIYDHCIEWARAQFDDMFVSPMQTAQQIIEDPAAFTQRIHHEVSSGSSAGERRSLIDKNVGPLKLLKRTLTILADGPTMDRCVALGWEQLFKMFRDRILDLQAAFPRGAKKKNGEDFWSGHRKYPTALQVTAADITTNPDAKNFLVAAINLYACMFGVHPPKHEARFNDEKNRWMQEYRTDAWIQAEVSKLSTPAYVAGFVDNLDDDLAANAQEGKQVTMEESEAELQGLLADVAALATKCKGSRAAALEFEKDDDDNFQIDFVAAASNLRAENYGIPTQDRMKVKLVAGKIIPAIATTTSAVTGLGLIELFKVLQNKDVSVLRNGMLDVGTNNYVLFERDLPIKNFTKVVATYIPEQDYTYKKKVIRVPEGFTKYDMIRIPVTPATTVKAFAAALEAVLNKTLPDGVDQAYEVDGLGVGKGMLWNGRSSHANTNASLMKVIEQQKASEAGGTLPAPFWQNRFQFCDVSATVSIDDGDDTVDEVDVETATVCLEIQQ
The assay can be described thus: Leishmania donovani Ubiquitin Activating Enzyme (LdE1). The format is functional. The conditions noted are these: 30 µM.

Assay [3] has as its target AMP-activated protein kinase, AMPK (Homo sapiens) (UniProt P54646+O43741+P54619+Q9UGJ0+Q9Y478+Q13131+Q9UGI9). Kind of assay: AMP-dependent Kinase enzyme assay. An in vitro enzyme assay that detects ADP turnover that is directly proportional to AMPK activity. This uses naive AMPK that is activated during the assay with MK-8722. It is filed as functional. The conditions noted are these: 30 µM.

Assay [4] concerns the target Sialic acid-binding Ig-like lectin 9 (Homo sapiens) (UniProt Q9Y336). Kind of assay: Hs-Siglec9 ALPHAscreen SOP 20170721. The settings on record: 10 µM. Background: Bead proximity is the source of the signal in Alpha formats.
The test system of a further assay is Trypanosoma cruzi. The assay can be described thus: Trypanosoma cruzi phosphomannomutase and mannose-1-phosphate guanylyltransferase assay. It is filed as functional. The conditions noted are these: 10 µM.
Assay [5] addresses T2, Arginase-2, mitochondrial (Homo sapiens) (UniProt P78540).
T2 sequence (whole entry): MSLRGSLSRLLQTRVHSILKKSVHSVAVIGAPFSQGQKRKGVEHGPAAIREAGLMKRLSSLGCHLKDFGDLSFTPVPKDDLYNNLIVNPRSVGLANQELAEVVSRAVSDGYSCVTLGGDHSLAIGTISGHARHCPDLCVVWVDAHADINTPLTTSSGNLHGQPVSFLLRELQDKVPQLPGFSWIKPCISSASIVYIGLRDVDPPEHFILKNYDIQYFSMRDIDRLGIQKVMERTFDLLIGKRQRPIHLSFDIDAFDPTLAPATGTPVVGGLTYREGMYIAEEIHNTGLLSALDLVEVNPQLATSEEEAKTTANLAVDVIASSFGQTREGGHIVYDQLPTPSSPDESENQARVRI
The assay can be described thus: in vitro enzyme assay to detect the production of urea directly proportional to the activity of Arginase II. Also: in the data most compounds retested in dose-response had high values. The format is functional. The settings on record: 33.3 µM.

Assay [6] has as its target T3, Proteasome subunit beta (Trypanosoma cruzi) (UniProt O96673).
T3 sequence (whole entry): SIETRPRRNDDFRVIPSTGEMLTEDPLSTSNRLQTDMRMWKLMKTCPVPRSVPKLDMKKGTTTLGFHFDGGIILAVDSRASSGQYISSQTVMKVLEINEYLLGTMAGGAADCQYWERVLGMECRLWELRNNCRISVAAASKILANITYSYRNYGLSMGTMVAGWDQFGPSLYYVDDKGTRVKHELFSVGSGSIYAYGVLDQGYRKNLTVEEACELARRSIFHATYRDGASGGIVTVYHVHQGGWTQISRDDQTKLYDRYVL
The assay can be described thus: Trypanosoma cruzi proteasome chymotrypsin-like activity (TcProtChymo) assay. Also: in the data most compounds retested in dose-response had high values. It is filed as functional. The settings on record: 9.37 µM.

The species named for another assay is Homo sapiens. The assay can be described thus: To identify inhibition of the IFN signalling (Jak-Stat) pathway via expression of an eGFP reporter gene under the control of an IFN-stimulated response element (ISRE) containing MxA promoter. It is filed as functional. The conditions noted are these: 30 µM.
For assay [7], the target named is T4, Tyrosyl-tRNA synthetase, putative (Trypanosoma cruzi (strain CL Brener)) (UniProt Q4DSP6).
T4 sequence (whole entry): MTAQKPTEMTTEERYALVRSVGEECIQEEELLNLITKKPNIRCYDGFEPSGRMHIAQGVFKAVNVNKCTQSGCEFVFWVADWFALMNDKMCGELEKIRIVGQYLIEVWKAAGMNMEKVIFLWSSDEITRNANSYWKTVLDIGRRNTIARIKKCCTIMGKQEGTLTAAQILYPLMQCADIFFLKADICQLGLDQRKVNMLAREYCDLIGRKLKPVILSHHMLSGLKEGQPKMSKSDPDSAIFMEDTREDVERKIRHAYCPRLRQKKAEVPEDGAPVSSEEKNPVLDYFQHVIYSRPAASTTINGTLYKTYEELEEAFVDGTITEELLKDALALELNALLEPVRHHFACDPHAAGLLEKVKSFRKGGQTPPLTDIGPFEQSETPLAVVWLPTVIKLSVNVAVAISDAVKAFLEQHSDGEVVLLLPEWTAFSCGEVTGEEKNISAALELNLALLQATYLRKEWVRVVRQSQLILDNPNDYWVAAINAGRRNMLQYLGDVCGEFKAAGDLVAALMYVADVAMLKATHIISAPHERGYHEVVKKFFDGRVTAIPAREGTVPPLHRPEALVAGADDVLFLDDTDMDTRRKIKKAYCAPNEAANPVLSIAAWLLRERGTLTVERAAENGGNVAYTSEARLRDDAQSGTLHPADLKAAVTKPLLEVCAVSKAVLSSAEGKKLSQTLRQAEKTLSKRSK
The assay can be described thus: Trypanosoma cruzi tyrosyl tRNA synthetase (TcYRS) _High Tyrosine SOP. Also: in the data most compounds retested in dose-response had high values. It is filed as functional. The conditions noted are these: 30 µM.

The target of assay [8] is T4, Tyrosyl-tRNA synthetase, putative (Trypanosoma cruzi (strain CL Brener)). The assay can be described thus: Trypanosoma cruzi tyrosyl tRNA synthetase (TcYRS) SOP. The settings on record: 30 µM. The format is functional.
Assay [9] has as its target Chromo domain-containing protein 1 (Saccharomyces cerevisiae (strain ATCC 204508 / S288c) (Baker's yeast)) (UniProt P32657). The assay can be described thus: ScCHD-1 Enzyme Inhibition Assay. Also: in the data most compounds retested in dose-response had high values. The settings on record: 30 µM. The format is functional.

For some of these results: Entries with a potency or affinity are not part of this list.

Chain of Protein translocase subunit SecA (Escherichia coli (strain K12)) (P10408 whole entry): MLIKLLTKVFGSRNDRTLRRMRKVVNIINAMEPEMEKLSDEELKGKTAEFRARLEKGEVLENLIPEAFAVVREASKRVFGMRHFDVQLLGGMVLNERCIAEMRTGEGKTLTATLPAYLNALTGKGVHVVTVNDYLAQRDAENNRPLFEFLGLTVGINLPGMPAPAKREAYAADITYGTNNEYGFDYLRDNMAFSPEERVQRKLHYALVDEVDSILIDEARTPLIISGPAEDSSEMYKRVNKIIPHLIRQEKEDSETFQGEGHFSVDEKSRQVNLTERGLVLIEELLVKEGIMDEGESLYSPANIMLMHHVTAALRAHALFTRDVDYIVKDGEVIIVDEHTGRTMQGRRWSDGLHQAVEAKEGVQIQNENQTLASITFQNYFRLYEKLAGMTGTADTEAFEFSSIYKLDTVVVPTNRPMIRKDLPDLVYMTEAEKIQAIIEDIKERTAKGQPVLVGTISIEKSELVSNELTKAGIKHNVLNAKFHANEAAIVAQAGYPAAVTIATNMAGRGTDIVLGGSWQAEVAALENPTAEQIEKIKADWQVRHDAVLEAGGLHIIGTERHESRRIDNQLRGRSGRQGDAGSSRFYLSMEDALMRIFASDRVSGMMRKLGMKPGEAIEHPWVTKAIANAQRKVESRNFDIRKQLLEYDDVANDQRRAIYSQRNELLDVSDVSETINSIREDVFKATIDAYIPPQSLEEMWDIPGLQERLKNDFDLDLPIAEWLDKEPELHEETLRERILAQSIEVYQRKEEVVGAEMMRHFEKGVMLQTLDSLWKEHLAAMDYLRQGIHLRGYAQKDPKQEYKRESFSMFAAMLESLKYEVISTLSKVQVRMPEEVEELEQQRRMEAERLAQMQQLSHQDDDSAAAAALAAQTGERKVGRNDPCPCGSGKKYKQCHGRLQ
Chain of Sialic acid-binding Ig-like lectin 9 (Homo sapiens) (Q9Y336 whole entry): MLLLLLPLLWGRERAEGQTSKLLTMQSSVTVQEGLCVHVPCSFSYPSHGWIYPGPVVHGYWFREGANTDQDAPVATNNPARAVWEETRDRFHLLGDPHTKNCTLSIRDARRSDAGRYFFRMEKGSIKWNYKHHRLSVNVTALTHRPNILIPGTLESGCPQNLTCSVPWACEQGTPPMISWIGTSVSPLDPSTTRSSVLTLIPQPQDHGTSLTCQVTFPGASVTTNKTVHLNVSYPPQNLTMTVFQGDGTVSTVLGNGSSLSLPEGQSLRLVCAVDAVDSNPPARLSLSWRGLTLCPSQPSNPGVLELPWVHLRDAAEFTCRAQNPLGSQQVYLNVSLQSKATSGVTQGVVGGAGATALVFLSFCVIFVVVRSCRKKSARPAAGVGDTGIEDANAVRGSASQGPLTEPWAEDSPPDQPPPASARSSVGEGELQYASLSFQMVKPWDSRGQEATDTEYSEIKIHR
Chain of Chromo domain-containing protein 1 (Saccharomyces cerevisiae (strain ATCC 204508 / S288c) (Baker's yeast)) (P32657 whole entry, the tested form may be a part): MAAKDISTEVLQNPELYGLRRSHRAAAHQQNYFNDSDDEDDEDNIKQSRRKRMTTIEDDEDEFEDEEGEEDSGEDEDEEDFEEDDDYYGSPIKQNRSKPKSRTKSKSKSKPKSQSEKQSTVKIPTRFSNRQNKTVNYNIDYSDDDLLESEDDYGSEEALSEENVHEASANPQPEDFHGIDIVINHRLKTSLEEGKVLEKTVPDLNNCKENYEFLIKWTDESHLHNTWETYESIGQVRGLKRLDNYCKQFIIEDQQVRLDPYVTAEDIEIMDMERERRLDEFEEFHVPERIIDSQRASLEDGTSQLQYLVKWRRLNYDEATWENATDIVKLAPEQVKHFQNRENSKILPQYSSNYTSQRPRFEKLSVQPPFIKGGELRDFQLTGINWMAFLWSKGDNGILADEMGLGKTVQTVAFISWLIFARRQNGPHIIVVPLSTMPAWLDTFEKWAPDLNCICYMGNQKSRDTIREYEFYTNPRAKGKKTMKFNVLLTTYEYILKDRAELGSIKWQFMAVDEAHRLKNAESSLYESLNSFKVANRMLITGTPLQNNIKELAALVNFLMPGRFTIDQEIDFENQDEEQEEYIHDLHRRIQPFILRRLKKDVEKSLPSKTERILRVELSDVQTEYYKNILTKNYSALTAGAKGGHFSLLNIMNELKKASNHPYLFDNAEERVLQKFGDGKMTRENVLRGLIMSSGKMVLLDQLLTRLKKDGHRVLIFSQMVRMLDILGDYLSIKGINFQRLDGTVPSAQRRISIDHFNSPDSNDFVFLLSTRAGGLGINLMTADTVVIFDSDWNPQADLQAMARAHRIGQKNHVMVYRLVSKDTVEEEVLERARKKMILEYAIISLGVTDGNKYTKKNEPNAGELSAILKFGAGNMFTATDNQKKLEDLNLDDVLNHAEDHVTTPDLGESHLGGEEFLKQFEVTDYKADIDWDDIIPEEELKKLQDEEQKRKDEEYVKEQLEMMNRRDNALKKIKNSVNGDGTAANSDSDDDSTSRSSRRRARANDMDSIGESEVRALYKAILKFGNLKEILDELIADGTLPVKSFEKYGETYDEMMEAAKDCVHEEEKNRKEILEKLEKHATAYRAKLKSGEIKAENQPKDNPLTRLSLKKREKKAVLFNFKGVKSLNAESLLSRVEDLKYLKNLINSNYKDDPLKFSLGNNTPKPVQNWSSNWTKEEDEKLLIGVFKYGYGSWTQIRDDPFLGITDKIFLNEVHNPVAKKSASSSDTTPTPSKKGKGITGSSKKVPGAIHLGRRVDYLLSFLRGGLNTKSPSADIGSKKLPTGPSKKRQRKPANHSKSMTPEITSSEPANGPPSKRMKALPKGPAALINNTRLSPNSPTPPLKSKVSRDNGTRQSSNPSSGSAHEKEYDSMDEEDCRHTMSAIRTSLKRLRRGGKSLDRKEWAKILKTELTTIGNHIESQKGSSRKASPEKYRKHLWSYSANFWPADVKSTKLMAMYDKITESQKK

With `Cc1c(NC(=O)NCC(C)N2CCOCC2)cccc1OC(F)F` (stereo not drawn), the Percent Effect is -4.46% in assay [1]; 8.11% in [2]; 0.188% in [3]; 0.607% in assay [4]; 0.391% in the assay on Trypanosoma cruzi; 2.5% in [5]. In addition, the Percent Effect was 8.03% in [6]; -7.17% in the assay listed under Homo sapiens; 14.8% in assay [7]; -3.66% in assay [8]; -5.4% in assay [9].
Regarding `CN(C)C(=O)COCc1cncc2c1CCN(Cc1cnn(C)c1)C2`, the Percent Effect in [1] was -4.54%; in assay [2], 10.4%; in assay [3] it was 1.37%; in assay [4], 20%; with Trypanosoma cruzi it was 0.0983%; in [5], -6.9%. Besides, the Percent Effect in assay [6] was 11.8%; in the assay filed under Homo sapiens, 10.6%; in assay [7], 3.23%; in assay [8] it was 8.64%; in assay [9], -2.53%.
In the case of `c1ncn(CC2CCCCN2Cc2csc(C3CCCC3)n2)n1` (stereo not drawn), the Percent Effect was -2.71% in [1]; -5.2% in assay [2]; -0.0278% in assay [3]; 1.89% in assay [4]; 9.55% in the assay with Trypanosoma cruzi; -1.42% in assay [5]. The Percent Effect in assay [6] stood at 6.93%; in the assay filed under Homo sapiens it was 11.4%; in assay [7] it was 10.7%; in assay [8], 19.5%; in [9], 66.7%.
In the case of `O=C(CN1CC(n2cccn2)C1)NCCc1c[nH]c2ccccc12`, the Percent Effect in assay [1] was -3.91%; in [2] it was -2.7%; in assay [3], 143%; in assay [4] it was 3.66%; with Trypanosoma cruzi, 2.69%; in [5], -0.924%. Besides, the Percent Effect in assay [6] was -4.13%; in the assay listed under Homo sapiens, 10.4%; in assay [7], 0.99%; in assay [8] it was 11%; in assay [9] it was 7.61%.
For the molecule `CCc1ncncc1C(=O)N1CCN(Cc2ccco2)CC1`, the Percent Effect in assay [1] is -3.87%; in assay [2], 0%; in assay [3] it was 2.99%; in [4] it was -2.08%; with Trypanosoma cruzi, -4.2%; in [5] it was 3.24%. Further, the Percent Effect is 0.592% in assay [6]; 4.36% in the assay listed under Homo sapiens; -3.45% in assay [7]; -11.1% in [8]; 2.25% in assay [9].
In the case of `COCc1cccc(NC(C)C(=O)N(C)Cc2ccccc2)c1` (stereo not drawn), the Percent Effect in assay [1] was -8.46%; in [2] it was 10.8%; in assay [3], -16.3%; in assay [4], 48%; in the assay on Trypanosoma cruzi, 7.92%; in [5], 33.5%. The Percent Effect is -1.46% in [6]; -2.64% in the assay filed under Homo sapiens; 6.45% in assay [7]; 13.6% in [8]; -14.3% in [9].
With `Cc1nc(CN2CCc3ncnc(C)c3CC2)cs1`, the Percent Effect was -4.35% in assay [1]; 0% in assay [2]; 0.161% in assay [3]; 1.66% in assay [4]; 4.99% with Trypanosoma cruzi; 3.5% in assay [5]. Further, the Percent Effect in [6] was 10.3%; in the assay listed under Homo sapiens, -27.4%; in assay [7], 2.16%; in [8], 7.69%; in assay [9] it was 4.23%.
For the molecule `O=C(NCCNc1ncccn1)c1ccc(-c2ccco2)[nH]c1=O`, the Percent Effect in assay [1] is -5.27%; in assay [2], 27%; in assay [3], -6.43%; in [4], 9.97%; in the assay on Trypanosoma cruzi it was 1.23%; in assay [5], -11.6%. Moreover, the Percent Effect in assay [6] was 15.9%; in the assay listed under Homo sapiens, 6.48%; in [7], 8.37%; in assay [8] it was 23.5%; in assay [9], -11.4%.
